Assay outcomes from PubChem BioAssay.
Hits are enriched below; roughly 21% of the tested compounds scored in any of these assays.
DT40 TDP1 no CPT – qHTS for Inhibitors of human tyrosyl-DNA phosphodiesterase 1 (TDP1): qHTS in cells in absence of CPT | DT40 Tdp1-/- hTDP1 cells, no CPT, ATP luminescence, 48 h | Potency, µM (titrated, usually from 46.2 µM), inactives show at the top dose activity change, negative = growth inhibition, hits mostly inhibitors | 15% of 420,000 active; note: potency is the fitted concentration of half-maximal effect; % is set by controls: 0 for no effect and ±100 for the full control effect; nearly all actives have a fitted effect of over 55% in size
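Stably hTDP1-transfected Tdp1-null chicken DT40 cells were treated with library compounds minus camptothecin and grown for at least 48 hr at 37 °C, after which cellular ATP was quantified by luminescence.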
D3 ag – activates the human D3 dopamine receptor. P35462. D3R DiscoveRx beta-arrestin cells, luminescence, 90 min. max activation, %. 0.58% of 410,000 active; in the data active = max activation above about 30%; note: 0% is about no effect
Target sequence (P35462 whole entry, looked up): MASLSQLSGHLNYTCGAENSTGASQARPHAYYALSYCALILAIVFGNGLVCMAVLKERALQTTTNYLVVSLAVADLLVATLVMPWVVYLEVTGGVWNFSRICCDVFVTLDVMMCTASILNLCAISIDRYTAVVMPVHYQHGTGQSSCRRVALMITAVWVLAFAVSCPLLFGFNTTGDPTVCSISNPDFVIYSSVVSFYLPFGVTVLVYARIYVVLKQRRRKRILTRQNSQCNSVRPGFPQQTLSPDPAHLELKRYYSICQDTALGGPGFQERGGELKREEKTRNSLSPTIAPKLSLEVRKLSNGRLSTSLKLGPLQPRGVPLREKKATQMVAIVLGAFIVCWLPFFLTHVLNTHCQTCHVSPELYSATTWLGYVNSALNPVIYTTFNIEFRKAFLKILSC
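Agonist mode: compounds and dopamine controls were applied to plated cells for 90 min at 37 degrees C after an overnight attachment at 1500 cells/well. Luminescent read-out followed 30 - 60 minutes at room temperature with DiscoveRx detection reagent.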
DT40 TDP1 CPT – DT40-hTDP1 cell growth loss with CPT; Potency, µM (top dose mostly 46.2 µM), for inactives: at the highest dose activity change, negative = growth inhibition, usual class: inhibitors; chicken DT40 Tdp1-/-;hTDP1 cells + 20 nM CPT, ATP luminescence, 48 h; 12% of 420,000 active; note: potency is the fitted concentration of half-maximal effect; % is set by controls: 0 for no effect and ±100 for the full control effect; nearly all actives have a fitted effect of over 55% in size
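Chicken DT40 Tdp1-/- cells complemented with human TDP1, 400 cells/well, exposed to compounds plus 20 nM camptothecin for at least 48 h at 37 C; viability read as ATP content by CellTiter-Glo luminescence.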
IL1B secr inh – blocks inflammasome-driven IL-1 beta release; THP-1 LPS/ATP IL-1B secretion, AlphaLISA, 16 h; stronger effect = lower value; activity change, % at 57.5 µM; 4.7% of 360,000 active; AID 743279; in the data active = activity change below about -50%; inconclusive = mostly about -30% to -49%; note: % is set by controls: 0 for no effect and ±100 for the full control effect
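THP-1 cells pretreated 1 hr with compounds (up to 57.5 uM final), then stimulated with LPS (250 ng/mL final) plus ATP (1.25 mM final); secreted IL-1B measured by AlphaLISA after 16 hr, decreased signal indicating inhibition.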
ClpP mod – qHTS Assay for Activators of ClpP; purified B. subtilis ClpP, FRET peptide cleavage, 20 min; Potency, µM (series often up to 57.5 µM), without a hit: at the highest dose activity change, negative = active; 1.9% of 340,000 active; AID 651965, 2013; active = well fitted falling curve with a large enough effect; inconclusive = small, poorly fitted or top-dose-only effect; inactive = no such curve, though single readings can be large or run the other way; note: potency is the fitted concentration of half-maximal effect; the source files actives as falling curves though it sought activators and does not explain the sign; nearly all actives have a fitted effect of over 65% in size
Target sequence (P80244 whole entry, looked up): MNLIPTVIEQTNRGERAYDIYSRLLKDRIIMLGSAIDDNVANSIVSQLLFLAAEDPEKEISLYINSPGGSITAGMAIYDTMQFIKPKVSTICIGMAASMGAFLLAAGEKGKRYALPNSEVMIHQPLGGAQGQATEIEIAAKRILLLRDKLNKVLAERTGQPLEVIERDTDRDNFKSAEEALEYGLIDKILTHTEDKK
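Purified B. subtilis ClpP, 10 microg/mL final in Tris/HCl pH8 with KCl, BSA, glycerol and Tween-20, cleaved an Abz/nitrotyrosine-quenched decapeptide. Fluorescence (ex 320, em 430) was read at 0 and 20 min at room temperature. Delta was normalized to 5.8 microM ADEP and DMSO/no-enzyme controls.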
DRD3 antagonist – antagonists of human D3 dopamine receptor; 2.5% of 360,000 active; P35462; D3R cells, DiscoveRx beta-arrestin luminescence, antagonist mode; stronger effect = lower value; max response, negative = inhibition, %; in the data active = max response below about -50%; inconclusive = no clear call, values can overlap the other calls; note: % is set by controls: 0 for no effect and ±100 for the full control effect
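Cells expressing the human receptor were seeded at 1500 cells/well, incubated overnight at 37 degrees C in 5% CO2, then exposed to library compounds with dopamine controls for 90 minutes at 37 degrees C before luminescent detection.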
* marks the source's active call; other numbers are inactive results; ? = inconclusive; . = not tested or not shown; ! = not active in a repeat. Unless noted, calls come from the whole dose curve; as a rule, active = well fitted inhibition curve with a large enough effect; inconclusive = small, poorly fitted or top-dose-only effect; inactive = flat fitted curve, though single readings scatter.

SMILES	DT40 TDP1 no CPT	D3 ag	DT40 TDP1 CPT	IL1B secr inh	ClpP mod	DRD3 antagonist
Cc1ccc(C(=O)Nc2nc(-c3ccc([N+](=O)[O-])cc3)cs2)o1	11.6µM*	3.2	14.6µM*	-8.2	-3.2%	15.0
COc1ccc(CCSc2nnc(C3CCCCC3)n2N)cc1	11.6µM*	2.8	?	-7.3	-2.2%	-25.4
CCOC(=O)N1CCC(NC(=O)c2ccc3c(c2)N(C)C(=O)/C(=C/c2cccc(OC)c2)S3)CC1	18.4µM*	6.3	18.4µM*	0.5	-3.5%	0.4
CC(CNC(=O)Cn1cnc2c(NCc3ccccc3)ncnc21)c1ccccc1 (stereo not drawn)	-23.1%	45.3*	-2.9%	-1.9	2.2%	5.4
O=C(C[n+]1cc(Br)cc(Br)c1)c1ccc2c(c1)CCCC2	?	.	?	.	0.4%	.
CC(C)(C)C1CCC(OC(=O)CN2CCOCC2)CC1 (stereo not drawn)	-4.8%	-1.1	-10.7%	8.3	1.7%	-4.1
CCN1CCN(Cc2nc3c(c(=O)n(C)c(=O)n3C)n2CCc2ccccc2)CC1	-8.5%	5.3	-25.1%	?	-0.2%	-4.5
Cc1cccc(C2Nc3ccccc3C(=O)N2CCc2ccccc2)n1 (stereo not drawn)	?	-2.2	?	2.4	17.8µM*	-22.0
C/C(=N\NS(=O)(=O)c1ccc(Cl)c([N+](=O)[O-])c1)c1cc2ccccc2o1	?	2.6	-13.1%	-12.8	0.2%	-97.8*
Clc1ccc(-c2noc3ncnc(NC4CCCCC4)c23)cc1	-19.4%	1.1	3.3%	.	2.6%	.
COCCNC(=S)Nc1cc2oc3ccccc3c2cc1OC	6.6%	2.4	10.1%	9.2	-8.5%	15.6
O=C(COc1cccnc1[N+](=O)[O-])NCCc1ccccc1	-10.5%	-3.6	-0.7%	0.0	.	-0.8
COc1ccc(OC)c(C(=O)c2ccc(C(=O)Nc3ccc4ccccc4c3)cc2)c1	18.4µM*	-0.8	20.6µM*	-7.3	10.7%	0.0
Cc1ccc(Sc2cnccc2C#N)cc1	-10.0%	-5.6	-23.9%	-9.9	1.1%	-2.4
O=C(c1ccc(CSc2nc3ccncc3n2Cc2ccccc2)cc1)N1CCCCCC1	16.4µM*	-1.2	9.2µM*	.	-3.5%	.
COc1cc(OC)c(C2C=C(c3ccc(C)cc3)Nc3c(C(=O)Nc4ccccc4)cnn32)cc1OC (stereo not drawn)	?	-5.2	?	.	-1.4%	.
Cc1ccc(C2Nc3ccccc3C(=O)N2Cc2ccco2)cc1 (stereo not drawn)	?	-2.6	18.4µM*	-11.9	25.1µM*	0.0
O=C(CN1C(=O)CCSc2ccc(S(=O)(=O)N3CCOCC3)cc21)Nc1cccc(F)c1	13.4%	6.4	-23.6%	?	-0.9%	8.5
COc1ccc(NCC(=O)Nc2ccc(Br)cc2F)c(OC)c1	13µM*	-3.6	?	?	.	-9.7
CCOC(=O)COc1ccc(-c2nnn(CC(=O)Nc3ccccc3)n2)cc1	-16.1%	9.5	-6.8%	.	-0.5%	.
Cc1cc(NC(=O)CSc2nc3ccccc3c(=O)n2C2CCCC2)no1	0.92µM*	1.4	1.03µM*	28.2	2.0%	-5.4
COc1ccc(-c2noc(CCC(=O)NC3CCCCCC3)n2)cc1OC	?	-1.7	?	-19.0	-3.7%	1.8
COC(=O)[C@H](Cc1ccccc1)[C@@H](C)OS(N)(=O)=O	-11.5%	0.0	0.7%	6.2	0.8%	0.0
CCC(C)N=CC1=C(O)CC(c2ccccc2)CC1=O (stereo not drawn)	-1.1%	6.8	-0.9%	-7.3	-0.6%	2.6
CCOC1=C(C#N)CC2(CC1)c1ccccc1-c1ccccc12	23.1µM*	20.1	?	-29.7	.	83.5
SMILES	DT40 TDP1 no CPT	D3 ag	DT40 TDP1 CPT	IL1B secr inh	ClpP mod	DRD3 antagonist
Cc1cc(C(=O)C(=O)Nc2nncs2)c(C)n1-c1ccc(Cl)cc1	-28.4%	-6.4	-29.6%	.	-3.5%	.
Cc1ccccc1NC(=O)c1ccc(F)c(S(=O)(=O)N2CCCCC2)c1	4.2%	2.1	-19.7%	-2.0	-1.7%	-4.3
CCOC(=O)C1CCCN(C(=O)c2nn(-c3ccc(C)cc3)c(=O)c3c2c2ccccc2n3C)C1 (stereo not drawn)	?	-11.1	?	.	-5.9%	.
COc1ccc(OC)c(NC(=O)c2cc3n(n2)C(C(F)(F)F)CC(c2ccc4c(c2)OCO4)N3)c1 (stereo not drawn)	?	27.6	?	-61.2*	?	31.4
CC(=O)Oc1cccc2c1C(=O)c1c(OC(C)=O)cc(C(=O)O)cc1C2=O	?	0.0	?	-16.8	-4.4%	-121.9*
COc1cccc(C(=O)N2c3ccc(C)cc3C(C)(c3ccccc3)CC2(C)C)c1 (stereo not drawn)	23.1µM*	-4.6	?	.	0.4%	.
CCCOC(=O)C1=C(C)N(C)C(=O)NC1c1cc2c(cc1[N+](=O)[O-])OCO2 (stereo not drawn)	?	1.4	?	6.5	.	9.7
CCOC(=O)c1c(-c2ccccc2)oc2ccc(N(C(C)=O)S(=O)(=O)c3ccc(CC)cc3)cc12	5.8µM*	-14.1	16.4µM*	.	4.0%	.
COc1ccc([C@H]2CC(=O)C=C(c3ccc(NC(C)=O)cc3)C2)cc1OC	?	8.2	?	?	-7.7%	1.5
O=C(CC(NS(=O)(=O)c1ccc(Cl)cc1)c1ccco1)NCc1ccco1 (stereo not drawn)	-22.4%	-1.9	-10.8%	-11.6	25.1µM*	-2.9
CC1CC(C)CN(C(=O)CSc2nnc(N)s2)C1 (stereo not drawn)	13.3%	-0.9	14.0%	-9.5	-1.9%	-8.4
Cc1ccccc1OCC(=O)NCC(=O)OCc1ccc2ccccc2c1	15.8µM*	.	?	.	3.1%	.
C[C@@H](CO)NC(=O)[C@H]1O[C@@H](n2ccc(=O)[nH]c2=O)[C@H](O)[C@@H]1O	2.1%	7.9	-21.3%	54.1	0.8%	9.2
N=C(N)SCc1ncccc1O	6.8%	-2.1	-7.0%	-4.9	-5.1%	-10.8
O=C(Nc1ccccc1)N1CC[C@@]2(CCCN(C(=O)c3ccncc3)C2)C1	1.3%	.	16.9%	.	.	.
Cc1cccc(N2CCN(S(=O)(=O)c3cc(C(=O)Nc4ccccc4Cl)ccc3F)CC2)c1C	23.1µM*	0.2	?	.	-2.7%	.
CCCOc1ccc(C(O)(CCC)CCN2CCCCC2)cc1 (stereo not drawn)	23.1µM*	-6.4	20.6µM*	-9.7	-1.9%	-7.4
C#CC[N+](C)(C)CCCCCCCCC	2.31µM*	-3.7	2.31µM*	-68.0*	-1.9%	-3.2
Cc1ccc2c(C)c(C(=O)N3CCC(C(N)=O)(N4CCCCC4)CC3)oc2c1C	20.6µM*	-4.5	?	-8.8	-0.9%	0.3
COc1cccc(NC(=O)c2oc3ccc(S(=O)(=O)N4CCOCC4)cc3c2C)c1	13µM*	-0.1	14.6µM*!	-9.8	-0.9%	9.5
